Assay [1] concerns the target Luciferin 4-monooxygenase (Photinus pyralis) (UniProt P08659). The assay can be described thus: qHTS assay to identify small molecule inhibitors of firefly luciferase (AID 1224835). Further: nearly all actives have a fitted effect of over 25% in size. Further: potency means the concentration at half of the fitted maximal effect. Summed up:
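Biochemical qHTS: compounds run as interplate titrations against purified firefly enzyme, with D-luciferin and ATP each at its KM concentration. Light output recorded by CCD imaging.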
On the technique in general: In qHTS, concentration-response curves come from the screen itself.

A short description of assay [2]: qHTS assay to identify small molecule agonists of the constitutive androstane receptor (CAR) signaling pathway - cell viability counter screen (AID 1224836). Further: nearly all actives have a fitted effect of over 45% in size. Further: potency means the concentration at half of the fitted maximal effect. In a few lines: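 Counter screen multiplexed with the CAR reporter readout: HepG2 cells co-transfected with hCAR and the CYP2B6-2.2kb construct receive a 15-concentration compound series and 0.75 uM PK11195 (final), then CellTiter-Fluor fluorescence is read after 23 h.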

Assay [3] is described as follows: qHTS assay to identify small molecule antagonists of the constitutive androstane receptor (CAR) signaling pathway - cell viability counter screen (AID 1224837). Further: nearly all actives have a fitted effect of over 45% in size. Further: potency means the concentration at half of the fitted maximal effect. Summed up:
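To flag cytotoxic false antagonists, HepG2 hCAR/CYP2B6-2.2kb cells were treated 23 hr with 15-concentration compound series and 50 nM CITCO at 37 C/5% CO2; CellTiter-Fluor fluorescence was the measured end point.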

Assay [4] has as its target Nuclear receptor subfamily 1 group I member 3 (Homo sapiens) (UniProt Q14994). The assay can be described thus: qHTS assay to identify small molecule antagonists of the constitutive androstane receptor (CAR) signaling pathway (AID 1224838).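 Further: HepG2 cells stably expressing hCAR with CYP2B6 luciferase reporter stimulated by CITCO; nearly all actives have a fitted effect of over 40% in size.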 Further: potency means the concentration at half of the fitted maximal effect. In a few lines:
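Human hepatoma HepG2 cells expressing hCAR and a CYP2B6 promoter (2.2 kb) luciferase construct; compound titration (15 points) with 50 nM CITCO final, 24 h at 37 C/5% CO2; luminescence via ONE-Glo after 30 min at room temperature.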

The target is the same in assay [5]. Description: qHTS assay to identify small molecule agonists of the constitutive androstane receptor (CAR) signaling pathway (AID 1224839). Further: nearly all actives have a fitted effect of over 15% in size. Further: potency means the concentration at half of the fitted maximal effect. On activation: on the % scale 0 is the no-effect control and ±100 the full control effect. In a few lines: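 A 15-concentration quantitative screen uses HepG2 cells co-transfected stably with human CAR and CYP2B6-2.2kb reporter. Treatment lasts 24 h with 0.75 uM PK11195 final present; ONE-Glo luminescence is the signal.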

Assay [6] in a line: qHTS assay to identify small molecule antagonists of the estrogen related receptor signaling pathway with the pleiotropic PPARgamma coactivator (PGC) from Tox21 10K library - cell viability counter screen (AID 1224840; active means well fitted cell-killing curve with a large enough effect in the repeat runs, not every such curve was filed as active; further: nearly all actives have a fitted effect of over 40% in size; further: potency means the concentration at half of the fitted maximal effect). In a few lines: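 Seeded PGC/ERR cells (2,000/well, 6 h, 37 C/5% CO2) get compound by pin tool; 17.5 h incubation at 37 C; CellTiter-Fluor added, 30 min, fluorescence measured.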

For assay [7], the target named is Thyrotropin receptor (Homo sapiens) (UniProt P16473). The assay can be described thus: qHTS assay to identify small molecule agonists of the thyroid stimulating hormone receptor (TSHR) signaling pathway (AID 1224843; calls by dose curve; further: nearly all actives have a fitted effect of over 45% in size; further: potency means the concentration at half of the fitted maximal effect; on activation: on the % scale 0 is the no-effect control and ±100 the full control effect). Summed up: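 HEK293/TSHR, 800 cells/well; cpd 30 min RT; add cAMP-d2 + anti-cAMP-cryptate, 1 h RT; fluorescence read on plate reader. 15-pt titration, n=3.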
Sequence of Thyrotropin receptor (Homo sapiens) (P16473 whole entry, looked up): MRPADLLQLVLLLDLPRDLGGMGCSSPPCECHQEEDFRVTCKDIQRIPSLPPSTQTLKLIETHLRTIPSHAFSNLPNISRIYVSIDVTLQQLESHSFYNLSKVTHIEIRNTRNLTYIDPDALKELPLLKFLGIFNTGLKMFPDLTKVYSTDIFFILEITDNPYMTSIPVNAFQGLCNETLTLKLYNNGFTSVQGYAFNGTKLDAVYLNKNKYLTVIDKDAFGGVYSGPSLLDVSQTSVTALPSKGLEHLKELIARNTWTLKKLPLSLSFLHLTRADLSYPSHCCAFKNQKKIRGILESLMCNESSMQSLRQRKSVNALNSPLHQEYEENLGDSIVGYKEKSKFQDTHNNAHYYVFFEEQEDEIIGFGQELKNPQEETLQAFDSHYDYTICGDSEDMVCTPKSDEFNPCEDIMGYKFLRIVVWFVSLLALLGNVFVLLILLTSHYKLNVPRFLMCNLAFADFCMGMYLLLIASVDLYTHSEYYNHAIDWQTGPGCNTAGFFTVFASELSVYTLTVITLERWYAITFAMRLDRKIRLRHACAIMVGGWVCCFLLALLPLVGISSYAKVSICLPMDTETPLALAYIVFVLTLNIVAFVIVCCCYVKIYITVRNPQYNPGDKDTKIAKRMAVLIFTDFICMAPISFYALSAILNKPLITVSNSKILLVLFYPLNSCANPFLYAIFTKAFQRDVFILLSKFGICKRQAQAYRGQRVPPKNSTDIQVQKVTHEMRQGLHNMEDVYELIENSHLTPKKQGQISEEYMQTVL

Assay [8] is described as follows: qHTS assay to identify small molecule agonists of the hypoxia (HIF-1) signaling pathway - cell viability counter screen (AID 1224844; calls by dose curve; further: on the % scale 0 is the no-effect control and ±100 the full control effect; nearly all actives have a fitted effect of over 50% in size). Summed up:
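HRE-bla ME-180; 0.5% dFBS; cpd 17 h, 37C, 5% CO2; CellTiter-Glo lum., 30 min RT, post-FRET read, same wells.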

Assay [9] can be described thus: qHTS assay to identify small molecule agonists of H2AX (AID 1224845; active means well fitted activation curve with a large enough effect in the signal ratio in the repeat runs, not every such curve was filed as active; the % refers to the signal ratio; further: on the % scale 0 is the no-effect control and ±100 the full control effect). Summed up:
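Wild-type CHO-K1 cells, plated overnight, exposed 3hr at 37C to 15 concentrations (0.76% DMSO final). Lysed, then HTRF anti-pH2AX (S139) cryptate and anti-H2AX-d2 antibodies, 24 hr room temperature; 665/620 nm emission read.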

The nature of assay [10]: qHTS assay to identify small molecule agonists of the hypoxia (HIF-1) signaling pathway (AID 1224846; active means well fitted activation curve with a large enough effect in the signal ratio in the repeat runs, not every such curve was filed as active; the % refers to the signal ratio; further: on the % scale 0 is the no-effect control and ±100 the full control effect). Summed up:
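Reporter induction in HRE-bla ME-180 cells is taken as agonism: cells sit 5 hrs after plating, receive compounds or DMSO only, incubate 17 hrs at 37C under 5% CO2, and are loaded with CCF4-AM for beta-lactamase FRET measurement.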

A short description of assay [11]: qHTS assay to identify small molecule agonists of H2AX - cell viability counter screen (AID 1224847; calls by dose curve; further: nearly all actives have a fitted effect of over 30% in size; further: potency means the concentration at half of the fitted maximal effect). Summed up:
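We seed wild-type CHO-K1 cells overnight, treat them for 3 hr at 37C with compounds in 15-concentration series, and quantify remaining viability by CellTiter-Glo luminescence.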

A short description of assay [12]: qHTS RealTime-Glo MT Cell Viability Assay in HepG2 cells - 24 hour (AID 1224867). Further: nearly all actives have a fitted effect of over 50% in size. Further: potency means the concentration at half of the fitted maximal effect. In a few lines: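 qHTS, HepG2, 600 cells/well, RealTime-Glo (NanoLuc + prosubstrate) added with cells; 5 h preincubation; DMSO compound addition; 37 C; luminescence at 0/8/16/24/32/40 h.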
A short description of assay [13]: qHTS RealTime-Glo MT Cell Viability Assay in HEK293 cells - 32 hour (AID 1224868). Further: nearly all actives have a fitted effect of over 50% in size. Further: potency means the concentration at half of the fitted maximal effect. In a few lines: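 Assay medium contained NanoLuc luciferase plus cell-permeant prosubstrate, added with HEK293 cells at 600 cells/well. After 5 h at 37 C/5% CO2 compounds were added; plates stayed at 37 C for 40 h with serial luminescence reads.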
Assay [14] is described as follows: A CellTox Green Cytotoxicity Assay to monitor cytotoxicity in HEK293 cells - 0 hour (AID 1224869). Further: on the % scale 0 is the no-effect control and ±100 the full control effect; nearly all actives have a fitted effect of over 50% in size. In a few lines:
(§1)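 Tox21 screen in HEK293: membrane-impermeant cyanine dye fluoresces on binding dead-cell DNA; compound pinned 5 h post-seeding, plates held at 37 C, signal read repeatedly through 40 h.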

A short description of assay [15]: A CellTox Green Cytotoxicity Assay to monitor cytotoxicity in HEK293 cells - 40 hour (AID 1224871). Further: on the % scale 0 is the no-effect control and ±100 the full control effect; nearly all actives have a fitted effect of over 45% in size. Summed up:
as §1

Assay [16] in a line: qHTS assay to identify small molecule antagonists of the estrogen related receptor signaling pathway with the pleiotropic PPARgamma coactivator (PGC) from Tox21 10K library (AID 1224841; call rule not given here; further: potency means the concentration at half of the fitted maximal effect). In a few lines:
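Test chemicals dissolved in DMSO were applied to pre-incubated (6 h) PGC/ERR cells at 2,000 cells/well for an 18 h, 37 C treatment; reporter luminescence was then read using One-Glo.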

Assay [17] is described as follows: qHTS assay to identify small molecule agonists of the estrogen related receptor signaling pathway with the pleiotropic PPARgamma coactivator (PGC) from Tox21 10K library (AID 1224842). Further: nearly all actives have a fitted effect of over 15% in size. Further: potency means the concentration at half of the fitted maximal effect. In a few lines: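 PGC/ERR reporter cell line, 2,000 cells per well, incubated 6 h at 37 C before 23 nL compound in DMSO was added. After 18 h at 37 C, One-Glo luminescence read following 30 min at room temperature.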

The nature of assay [18]: qHTS assay to identify small molecule antagonists of the estrogen related receptor (ERR) signaling pathway from Tox21 library (AID 1224848). In a few lines:
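Compounds dissolved in DMSO are pin-transferred onto ERR reporter cells (2,000 per well) that have settled for 6 h at 37 C. Plates then incubate 18 h at 37 C before ONE-Glo luciferase reagent and a luminescence read 30 min later.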

Assay [19] is described as follows: qHTS assay to identify small molecule agonists of the estrogen related receptor (ERR) signaling pathway from Tox21 library (AID 1224849; calls by dose curve; further: on the % scale 0 is the no-effect control and ±100 the full control effect; nearly all actives have a fitted effect of over 15% in size). The conditions noted are these: ERR reporter cell line, ONE-Glo luciferase, 18 h. Summed up:
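Tox21 compounds tested for ERR agonism in an NTP reporter cell line: 18 h treatment at 37 C, then ONE-Glo luminescence.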

A short description of assay [20]: qHTS RealTime-Glo MT Cell Viability Assay in HepG2 cells - 40 hour (AID 1224870). Further: nearly all actives have a fitted effect of over 50% in size. Further: potency means the concentration at half of the fitted maximal effect. In a few lines: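 HepG2 cells (600/well) mixed with RealTime-Glo MT reagent, settled 5 h at 37 C/5% CO2 before compound addition. Nonlytic NanoLuc luminescence from viable-cell prosubstrate reduction read repeatedly during 40 h treatment at 37 C.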

The text below walks through data of PubChem BioAssay (Tox21).

Where “and” joins values, the source holds several entries; their conditions need not be identical. Equal values may be shown once. Inconclusive results are not listed. More than one record can exist for a structure, and the calls need not agree. Calls of active or inactive are those of the source. Unless noted, the call rests on the fitted dose curve; in most records, active means well fitted curve in the direction sought with a large enough effect in the repeat runs; inconclusive means weak or mixed curves; inactive means no such curve, though single readings can be large; an effect the other way counts as inactive or inconclusive.

Sequence of Luciferin 4-monooxygenase (Photinus pyralis) (P08659 whole entry, looked up): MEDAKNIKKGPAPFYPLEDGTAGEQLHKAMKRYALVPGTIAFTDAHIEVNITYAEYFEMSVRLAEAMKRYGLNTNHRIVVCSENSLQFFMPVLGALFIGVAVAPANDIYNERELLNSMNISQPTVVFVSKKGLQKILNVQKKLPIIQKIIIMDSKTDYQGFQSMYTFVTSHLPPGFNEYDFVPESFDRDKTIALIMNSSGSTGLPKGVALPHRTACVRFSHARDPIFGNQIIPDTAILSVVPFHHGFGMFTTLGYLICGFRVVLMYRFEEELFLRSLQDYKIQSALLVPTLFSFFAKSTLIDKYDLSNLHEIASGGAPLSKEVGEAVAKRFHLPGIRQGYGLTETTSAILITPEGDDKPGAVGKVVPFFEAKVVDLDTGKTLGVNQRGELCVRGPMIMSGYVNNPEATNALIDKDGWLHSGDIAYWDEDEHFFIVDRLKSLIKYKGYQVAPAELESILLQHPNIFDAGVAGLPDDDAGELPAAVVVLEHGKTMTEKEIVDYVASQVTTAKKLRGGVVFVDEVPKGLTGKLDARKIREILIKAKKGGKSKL
Sequence of Nuclear receptor subfamily 1 group I member 3 (Homo sapiens) (Q14994 whole entry, looked up): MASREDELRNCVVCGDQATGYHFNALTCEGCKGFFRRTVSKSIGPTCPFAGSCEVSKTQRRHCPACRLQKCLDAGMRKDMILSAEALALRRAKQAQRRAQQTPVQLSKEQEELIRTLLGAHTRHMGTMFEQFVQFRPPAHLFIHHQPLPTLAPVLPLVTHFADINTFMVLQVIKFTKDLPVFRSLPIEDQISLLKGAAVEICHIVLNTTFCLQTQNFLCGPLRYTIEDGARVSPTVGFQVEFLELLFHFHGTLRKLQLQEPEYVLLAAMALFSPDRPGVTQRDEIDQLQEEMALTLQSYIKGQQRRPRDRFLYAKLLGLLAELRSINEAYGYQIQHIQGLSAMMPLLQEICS

Turning to `OC(CCl)CCl`, the Potency result in assay [1], in assay [2], in [3], in assay [4], in [5] and in [6] was “inactive” in each case. Besides, the Potency entry in assay [7], in assay [8], in assay [10], in assay [11], in assay [12] and in assay [13] was “inactive” throughout. Moreover, the Potency result in assay [14] and in [15] was “inactive” in each case. The call in assay [9] was inactive.
For the molecule `O=C(Nc1ccc(Cl)cc1)Nc1ccc(Cl)c(Cl)c1`, the Potency is 5.62 µM (active) and 10 µM (active) and 9.77 µM (active) in [1]; 17.2 µM (active) in assay [2]; 15.4 µM (active) in assay [3]; 3.44 µM (active) and 4.22 µM (active) in assay [5]; 12.1 µM (active) and inactive in [16]; 22.5 µM (active) and 28.4 µM (active) and 22 µM (active) in assay [11]. For the same molecule, the Potency was 5.42 µM (active) and 11.9 µM (active) in assay [18]; 4.34 µM (active) and 4.36 µM (active) and 3.38 µM (active) in [13]. The Potency entry in assay [4], in assay [17], in assay [7], in [8], in [10] and in assay [12] was “inactive” in each case. Also, the Potency entry in assay [20] is “inactive”. The call in assay [9] was inactive. In addition, the activity change, positive = activation was -29.5% (inactive) in assay [19] (at 42.5 µM (top of the series)); -26.7% (inactive) and -3.58% (inactive) in assay [19] (at 92.4 µM (top of the series)).
`O=CCc1ccccc1`: the Potency result in assay [1], in assay [2], in [3], in assay [4], in assay [5] and in assay [6] was “inactive” in each case. In addition, the Potency entry in [8], in [10], in assay [12] and in assay [13] was “inactive” in each case. In addition, the molecule was classed as inactive in assay [9].
`OC[C@H]1O[C@@H]2O[C@H]3[C@H](O)[C@@H](O)[C@@H](O[C@H]4[C@H](O)[C@@H](O)[C@@H](O[C@H]5[C@H](O)[C@@H](O)[C@@H](O[C@H]6[C@H](O)[C@@H](O)[C@@H](O[C@H]7[C@H](O)[C@@H](O)[C@@H](O[C@H]8[C@H](O)[C@@H](O)[C@@H](O[C@H]1[C@H](O)[C@H]2O)O[C@@H]8CO)O[C@@H]7CO)O[C@@H]6CO)O[C@@H]5CO)O[C@@H]4CO)O[C@@H]3CO`: the Potency entry in [1], in assay [2], in [3], in assay [4], in assay [5] and in [6] was “inactive” throughout. Moreover, the Potency result in [7], in assay [8], in assay [10], in assay [12], in assay [13] and in [14] was “inactive” each time. In [15], the Potency entry was “inactive”. Besides, the result in assay [9] was inactive.
With `c1cc(N(CC2CO2)CC2CO2)ccc1OCC1CO1` (centres undefined), the Potency result in assay [1], in assay [5], in assay [16], in assay [7], in assay [12] and in assay [20] was “inactive” in each case. The Potency in assay [2] is 61.1 µM (active); in assay [3], 54.5 µM (active); in [4], 68.6 µM (active); in [17], 9.7 µM (active); in [18], 61.2 µM (active) and 54.5 µM (active); in [13] it was 24.6 µM (active) and 21.9 µM (active). Further, in [19] (at 92.4 µM (top of the series)), the activity change, positive = activation is -51.1% (inactive) and -59.2% (inactive).
Turning to `O=C(O)c1ccccc1Nc1cccc(C(F)(F)F)c1`, the Potency result in assay [1], in assay [2], in assay [3], in assay [4], in assay [5] and in assay [6] was “inactive” each time. Further, the Potency entry in assay [7], in assay [8], in assay [11], in [12], in assay [13] and in assay [14] was “inactive” in each case. Besides, the Potency entry in assay [20] and in [15] was “inactive” in each case. The molecule was classed as inactive in [9].
Regarding `COC(=O)C1=C(C)NC(C)=C(C(=O)OCCN(C)Cc2ccccc2)C1c1cccc([N+](=O)[O-])c1` (centres undefined), the Potency result in [1], in [4], in assay [5], in [8] and in [14] was “inactive” each time. In addition, the Potency in assay [2] was 48.3 µM (active); in assay [3], 43 µM (active) and 23.7 µM (active); in [6], 30.5 µM (active) and 26.6 µM (active); in assay [7], 30.5 µM (active); in assay [11], 44.7 µM (active) and 49.2 µM (active); in assay [12], 24.4 µM (active) and 10.7 µM (active). Moreover, the Potency in assay [13] is 21.7 µM (active) and 16.9 µM (active); in [20], 43.4 µM (active).
